This is an account of results in PubChem BioAssay (Tox21).

A short description of assay [1]: qHTS assay to identify aromatase inhibitors - cell viability counter screen (AID 743084;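 note: cells stimulated with testosterone during compound exposure; nearly all actives have a fitted effect of over 55% in size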; note: potency is the fitted concentration of half-maximal effect). (In general: Quantitative high-throughput screening tests each substance at several concentrations.)
Assay [2] addresses Aryl hydrocarbon receptor (Homo sapiens) (UniProt P35869). Nature of the assay: qHTS assay to identify small molecule that activate the aryl hydrocarbon receptor (AhR) signaling pathway (AID 743085).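 For activation: HG2L7.5c1 human HepG2 liver cells with stably integrated DRE-driven firefly reporter; series mostly up to about 70 µM.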 Note: nearly all actives have a fitted effect of over 15% in size. Note: potency is the fitted concentration of half-maximal effect. In outline:
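AhR agonist activity is inferred from enhanced light output of a DRE-controlled firefly luciferase reporter in HepG2 cells, measured with ONE-Glo following 24 h treatment at 37C.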

A short description of assay [3]: qHTS assay to identify small molecule that activate the aryl hydrocarbon receptor (AhR) signaling pathway - cell viability counter screen (AID 743086).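 For viability change, negative = cytotoxic: HepG2 liver cells carrying the AhR DRE luciferase reporter; series mostly up to about 70 µM.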 Note: nearly all actives have a fitted effect of over 45% in size. Note: potency is the fitted concentration of half-maximal effect. In outline:
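HepG2-AhR-luc (HG2L7.5c1) cells, 4000/well, treated 24 h at 37 C with compound; viability measured as CellTiter-Fluor fluorescence after 30 min in the same wells as the luciferase read.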

Assay [4] has as its target Peroxisome proliferator-activated receptor gamma (Homo sapiens) (UniProt P37231). In words: qHTS assay to identify small molecule agonists of the peroxisome proliferator-activated receptor gamma (PPARg) signaling pathway (AID 743094; active = well fitted activation curve with a large enough effect in the signal ratio in the repeat runs, not every such curve was filed as active; the % refers to the signal ratio). In outline: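 Beta-lactamase FRET fluorescence was the read-out after a 1 h room-temperature substrate step, following 17 h compound treatment at 37C of HEK293H cells expressing a UAS-driven bla reporter responsive to PPARg.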

Assay [5] has the same target. In words: qHTS assay to identify small molecule antagonists of the peroxisome proliferator-activated receptor gamma (PPARg) signaling pathway (AID 743191; calls by dose curve; note: series mostly up to about 63 µM; nearly all actives have a fitted effect of over 30% in size). A digest of the protocol:
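GeneBLAzer PPARg UAS-bla HEK293H cells, 5 h post-plating, exposed to compounds 17 h at 37C. LiveBLAzer B/G FRET substrate added for 1 h at room temperature; beta-lactamase reporter read by fluorescence intensity.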

The nature of assay [6]: qHTS assay to identify small molecule antagonists of the peroxisome proliferator-activated receptor gamma (PPARg) signaling pathway - cell viability counter screen (AID 743194). Note: nearly all actives have a fitted effect of over 55% in size. A digest of the protocol: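 Cytotoxicity counter screen in PPARg-bla HEK293H cells, same wells as reporter assay. Compounds plus 50 nM rosiglitazone (final) for 17 h at 37 C, then viability read by CellTiter-Glo luminescence.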

Assay [7] can be described thus: qHTS assay for small molecule agonists of the antioxidant response element (ARE) signaling pathway - cell viability counter screen (AID 743203; calls by dose curve; note: nearly all actives have a fitted effect of over 55% in size). In outline:
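HepG2 cells carrying ARE-driven beta-lactamase; 2,000 cells/well; 5 hrs plating; compound pinned from DMSO; 16 hrs 37C/5% CO2; CellTiter-Glo added; 30 min RT; luminescence.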

Assay [8] can be described thus: qHTS assay for small molecule activators of the heat shock response signaling pathway - cell viability counter screen (AID 743209). Note: nearly all actives have a fitted effect of over 50% in size. A digest of the protocol:
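Luminescence from CellTiter-Glo, added after the beta-lactamase FRET read, gave the viability signal. Cells were HSE-bla HeLa treated with DMSO-dissolved compounds for 5 h at 37 C following overnight plating.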

Assay [9] in a line: qHTS assay for small molecule agonists of the antioxidant response element (ARE) signaling pathway (AID 743202; active = well fitted activation curve with a large enough effect in the signal ratio in the repeat runs, not every such curve was filed as active; the % refers to the signal ratio). A digest of the protocol:
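ARE-bla HepG2 cells (beta-lactamase reporter under the antioxidant response element), plated 5 hours, then exposed to compounds 16 hours at 37 C. LiveBLAzer B/G FRET substrate added for 2 hours at room temperature; fluorescence intensity read.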

Assay [10] is described as follows: qHTS assay for small molecule activators of the heat shock response signaling pathway (AID 743210; active = well fitted activation curve with a large enough effect in the signal ratio in the repeat runs, with a control signal flat, not every such curve was filed as active; the % refers to the signal ratio; note: series mostly up to about 63 µM). In outline: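 HSE-bla HeLa cells (beta-lactamase reporter under heat shock response elements), plated overnight, then exposed to compounds 5 h at 37 C; LiveBLAzer B/G FRET substrate added, 2.5 h at room temperature, fluorescence intensity read.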

Records with an inconclusive call do not appear. Unmarked numbers belong to inactive results. Activity calls are given as the source filed them. Unless noted, calls come from the whole dose curve; as a rule, active = well fitted curve in the direction sought with a large enough effect in the repeat runs; inconclusive = weak or mixed curves; inactive = no such curve, though single readings can be large; an effect the other way counts as inactive or inconclusive.
% is set by controls: 0 for no effect and ±100 for the full control effect.

Sequence of Peroxisome proliferator-activated receptor gamma (Homo sapiens) (P37231 whole entry, looked up): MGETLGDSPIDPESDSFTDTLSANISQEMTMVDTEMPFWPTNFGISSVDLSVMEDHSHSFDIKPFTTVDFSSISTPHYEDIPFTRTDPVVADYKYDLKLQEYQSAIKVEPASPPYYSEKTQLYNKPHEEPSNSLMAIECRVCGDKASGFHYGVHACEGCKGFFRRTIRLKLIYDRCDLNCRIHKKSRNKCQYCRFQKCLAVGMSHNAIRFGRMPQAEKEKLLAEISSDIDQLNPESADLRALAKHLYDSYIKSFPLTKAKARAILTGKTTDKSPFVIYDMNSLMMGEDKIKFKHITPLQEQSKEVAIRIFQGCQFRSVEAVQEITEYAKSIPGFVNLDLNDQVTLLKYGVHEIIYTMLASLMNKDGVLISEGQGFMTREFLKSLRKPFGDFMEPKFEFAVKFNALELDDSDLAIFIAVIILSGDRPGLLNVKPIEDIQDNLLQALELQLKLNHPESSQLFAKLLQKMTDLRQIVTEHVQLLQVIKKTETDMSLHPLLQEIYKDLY
Sequence of Aryl hydrocarbon receptor (Homo sapiens) (P35869 whole entry, looked up): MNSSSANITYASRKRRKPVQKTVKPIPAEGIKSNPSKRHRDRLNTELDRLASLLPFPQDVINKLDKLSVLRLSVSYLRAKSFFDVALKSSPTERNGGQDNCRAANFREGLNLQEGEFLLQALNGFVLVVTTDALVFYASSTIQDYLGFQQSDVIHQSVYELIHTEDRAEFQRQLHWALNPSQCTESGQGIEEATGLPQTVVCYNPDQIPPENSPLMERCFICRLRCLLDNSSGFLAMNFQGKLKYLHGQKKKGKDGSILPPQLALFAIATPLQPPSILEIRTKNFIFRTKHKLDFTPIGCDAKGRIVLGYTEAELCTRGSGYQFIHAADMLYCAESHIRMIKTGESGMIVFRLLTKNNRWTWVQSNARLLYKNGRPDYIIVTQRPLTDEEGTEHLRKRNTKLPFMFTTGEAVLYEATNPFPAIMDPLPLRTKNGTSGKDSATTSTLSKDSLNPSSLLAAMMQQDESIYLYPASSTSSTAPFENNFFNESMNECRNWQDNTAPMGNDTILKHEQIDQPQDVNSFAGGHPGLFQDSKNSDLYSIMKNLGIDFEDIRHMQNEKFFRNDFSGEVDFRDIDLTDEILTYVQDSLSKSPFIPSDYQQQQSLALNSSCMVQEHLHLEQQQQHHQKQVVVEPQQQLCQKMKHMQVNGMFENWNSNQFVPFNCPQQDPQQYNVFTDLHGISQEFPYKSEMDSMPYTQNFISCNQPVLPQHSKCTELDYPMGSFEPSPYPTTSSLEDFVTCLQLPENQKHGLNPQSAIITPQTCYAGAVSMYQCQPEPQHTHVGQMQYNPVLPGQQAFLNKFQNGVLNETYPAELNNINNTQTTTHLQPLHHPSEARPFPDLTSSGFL

For the molecule `CCC(Cl)CCC(Cl)C(Cl)CC(Cl)C(Cl)C(Cl)CCl` (configuration not stated), the Potency result in [1], in [2], in assay [3], in [4], in [5] and in assay [6] was “inactive” each time. Also, the Potency entry in assay [7] and in [8] was “inactive” each time.
In the case of `CC1OC(=O)C(C)OC1=O` (configuration not stated), the Potency result in assay [1], in assay [2], in assay [3], in assay [4], in assay [5] and in assay [6] was “inactive” each time. The Potency result in assay [9], in [7], in assay [8] and in [10] was “inactive” in each case.
As for `CCCn1cnc2c1c(=O)n(CCCCC(C)=O)c(=O)n2C`, the Potency entry in assay [1], in assay [2], in assay [3], in [4], in [6] and in [9] was “inactive” throughout. Besides, the Potency result in [7], in assay [8] and in [10] was “inactive” each time.
For the molecule `COCC(C)OC(C)=O` (configuration not stated), the Potency entry in [1], in assay [2], in assay [3], in assay [4], in assay [5] and in assay [6] was “inactive” throughout. Besides, the Potency result in assay [7], in [8] and in assay [10] was “inactive” each time.
On to `NCC(=O)O`, for which the Potency entry in [1], in assay [2], in [3], in [4], in assay [5] and in assay [9] was “inactive” each time. In addition, the Potency entry in assay [7], in assay [8] and in assay [10] was “inactive” each time.
Turning to `OC(C#CCN1CCCC1)(c1ccccc1)c1ccccc1`, the Potency entry in [1], in assay [2], in assay [3], in [4], in assay [5] and in assay [6] was “inactive” each time. Moreover, the Potency entry in [9], in assay [7], in [8] and in [10] was “inactive” in each case.
For `c1ccc(CNCCNCc2ccccc2)cc1`, the Potency result in [1], in assay [2], in assay [3], in assay [4], in assay [6] and in [9] was “inactive” throughout. Besides, the Potency result in [7], in assay [8] and in assay [10] was “inactive” in each case.
Turning to `NC(N)=NCCC[C@H](N)C(=O)O`, the Potency entry in [1], in assay [2], in assay [3] and in [4] was “inactive” each time. Further, the activity change, negative = cytotoxicity in [6] is 5.54% [at 5.95 µM]; in assay [8], 4.58% [at 5.95 µM]. Further, the activation is 0.601% [at 8.36 µM] in assay [9] and 0.502% [at 5.95 µM] in assay [10]. For the same molecule, the viability change, negative = cytotoxic in assay [7] was 9.06% [at 8.36 µM].
As to `O=C1CCC(=O)O1`, the Potency entry in assay [1], in assay [2], in assay [3], in assay [4], in [5] and in assay [6] was “inactive” each time. The Potency result in assay [9], in assay [7], in assay [8] and in assay [10] was “inactive” each time.
For `O=C(OCCc1ccccc1)c1ccccc1`, the Potency entry in assay [1], in assay [2], in assay [3], in assay [4], in [5] and in assay [6] was “inactive” in each case. For the same molecule, the Potency result in assay [9], in [7], in assay [8] and in assay [10] was “inactive” in each case.
Take `C=CC1CC2C=CC1C2` (configuration not stated): the Potency entry in assay [1], in assay [2], in assay [3], in assay [4], in [6] and in assay [9] was “inactive” throughout. Besides, the Potency result in assay [7], in [8] and in assay [10] was “inactive” in each case.
As to `OC[C@H]1O[C@@H](OCCc2ccc(O)cc2)[C@H](O)[C@@H](O)[C@@H]1O`, the Potency entry in [1], in assay [2], in assay [3], in [4], in assay [6] and in assay [7] was “inactive” in each case. Further, the Potency result in assay [8] and in assay [10] was “inactive” each time.
With `O=C(NCCO[N+](=O)[O-])c1cccnc1`, the Potency result in [1], in assay [2], in assay [3], in assay [4], in [6] and in assay [9] was “inactive” in each case. In addition, the Potency result in assay [7] and in assay [10] was “inactive” in each case.
Consider `CCCCC(CC)COC(=O)COc1ccc(Cl)cc1Cl` (configuration not stated), for which the Potency result in assay [1], in assay [2], in assay [3], in assay [4], in [6] and in [9] was “inactive” each time. The Potency entry in assay [7], in [8] and in [10] was “inactive” in each case.
For the molecule `NCc1ccccc1Sc1ccccc1CO`, the Potency entry in assay [1], in [2], in assay [3], in assay [4], in [6] and in assay [7] was “inactive” in each case. Also, the Potency result in [8] and in assay [10] was “inactive” throughout.
`CCN(CC)c1ccc2c(-c3ccccc3C(=O)O)c3ccc(=[N+](CC)CC)cc-3oc2c1`: the Potency was 8.63 µM (active) in assay [1] and 9.69 µM (active) in assay [3]. The Potency entry in assay [2], in assay [4], in assay [6], in assay [7], in assay [8] and in assay [10] was “inactive” each time.
Turning to `COc1ccc(-c2nc3ccc(C4=NNC(=O)CC4C)cc3[nH]2)cc1` (configuration not stated), the Potency entry in assay [1], in [3], in [4], in assay [6], in assay [9] and in [7] was “inactive” each time. In addition, the Potency result in [8] and in assay [10] was “inactive” each time. Further, in assay [2], the Potency is 11.9 µM (active).
With `CCOc1ccc(N=Nc2ccc(/C=C/c3ccc(N=Nc4ccc(OCC)cc4)cc3S(=O)(=O)O)c(S(=O)(=O)O)c2)cc1`, the figures for the Potency in [1] and in assay [3] were 26.9 µM (active) and 19 µM (active), respectively. Moreover, the Potency entry in assay [2], in [4], in [6], in assay [7], in assay [8] and in [10] was “inactive” in each case.
Turning to `O=C(O)c1ccco1`, the Potency result in assay [1], in assay [2], in assay [3], in assay [4], in assay [9] and in assay [7] was “inactive” throughout. Further, the Potency result in [8] and in assay [10] was “inactive” in each case.
As to `COc1cc(Cl)ccc1Oc1ccc(Cl)cc1Cl`, the Potency result in assay [1], in assay [2], in assay [3], in assay [4], in assay [6] and in [9] was “inactive” each time. In addition, the Potency entry in assay [7], in assay [8] and in [10] was “inactive” in each case.
As for `CCOC(=O)COC(=O)c1cc(Oc2ccc(C(F)(F)F)cc2Cl)ccc1[N+](=O)[O-]`, the Potency result in assay [1], in [2], in assay [3], in [4], in assay [6] and in assay [7] was “inactive” each time. The Potency result in [8] is “inactive”.
Consider `C=C(C)C(=O)OCCOCC`, for which the Potency result in assay [1], in [2], in assay [3], in assay [4], in [6] and in assay [9] was “inactive” in each case. The Potency entry in assay [7], in assay [8] and in assay [10] was “inactive” throughout.
For the molecule `CCCCNc1ccc(C(=O)OCCOCCOCCOCCOCCOCCOCCOCCOCCOC)cc1`, the Potency entry in assay [1], in assay [2], in assay [3], in assay [4], in [6] and in [7] was “inactive” in each case. In addition, the Potency result in assay [8] and in assay [10] was “inactive” throughout.
Take `Nc1cccc(S(=O)(=O)c2cccc(N)c2)c1`: the Potency entry in [1], in assay [2], in assay [3], in assay [4], in [6] and in assay [7] was “inactive” each time. For the same molecule, the Potency result in assay [8] and in assay [10] was “inactive” each time.
For `Nc1ccc(N)c2c1C(=O)c1ccccc1C2=O`, the Potency in assay [1] is 17.2 µM (active); in assay [2] it was 6.11 µM (active); in assay [3] it was 21.7 µM (active). In addition, the Potency entry in assay [4], in [6], in [7], in [8] and in [10] was “inactive” in each case.
